# Source: PubChem BioAssay (National Center for Advancing Translational Sciences (NCATS))
# The list is not random: actives were taken first. Their share in the collection is about 15%.
# HCMV antiviral: qHTS Assay for inhibitors of the human cytomegalovirus (HCMV); HFF cells, HCMV-luciferase reporter, 72 h; hits give low values; activity change, negative = inhibition, % at 57.5 µM; actives 4.5% (n = 410,000); in the data active = activity change below about -60%; inconclusive = no clear call, values can overlap the other calls; inactive = above about -39%
#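 Steps: HFFs plated, 16 h 37C; compounds added; HCMV-luciferase added to MOI 1 PFU/cell; 72 h 37C; OneGlo reagent, 5 min room temperature; luminescence read, normalized to controls.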
# Sm TGR block: qHTS Assay for the Inhibitors of Schistosoma Mansoni Peroxiredoxins | Schistosoma mansoni thioredoxin glutathione reductase (TGR), Q962Y6 | purified TGR, DTNB reduction, TNB absorbance 405 nm | Potency, µM (series often up to 114 µM), actives largely listed as inhibitors | actives 3% (n = 360,000) | AID 485364, 2010; also: nearly all actives have a fitted effect of over 60% in size
#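 TGR 20 nM + NADPH 100 uM (dispensed conc.), cpd preinc 15 min RT; start with NADPH (500 uM addition) then DTNB (15 mM addition). Kinetic TNB absorbance, 405 nm filter. Four-parameter Hill fit across titration.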
# HCV inhibitor: qHTS Assay for Inhibitors of Hepatitis C Virus (HCV); Huh7.5.1 HCVcc-Cre infection, luciferase reporter, 44 h; actives 3.4% (n = 340,000); Potency, µM (top dose mostly 41.8 µM), most hits filed as inhibitors; AID 651820, 2012
#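 Infectious HCV cell culture screen: compound-treated cells (1,000/well, pre-plated 4 h) are infected with HCVcc-Cre at roughly 0.5 moi and grown 44 h. Infection is quantified by luciferase signal after 15 min substrate incubation at room temperature.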
# Pf growth 96h: Primary qHTS for delayed death inhibitors of the malarial parasite plastid, 96 hour incubation; actives 6.9% (n = 320,000); Potency, µM (highest dose often 28.7 µM), actives largely listed as inhibitors; P. falciparum luciferase reporter growth, 96 h
#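 P. falciparum expressing integrated firefly luciferase grown in erythrocytes (2% hematocrit, 0.05% parasitemia final) with compounds for 96 hours at 37 C, 5% CO2. Growth inhibition read as loss of luminescence after adding luciferase detection reagent.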
# Pf growth 48h: Primary qHTS for delayed death inhibitors of the malarial parasite plastid, 48 hour incubation; P. falciparum luciferase growth in erythrocytes, 48 h; Potency, µM (doses to about 28.7 µM), most hits filed as inhibitors; actives 5.9% (n = 310,000); AID 504832, 2011
#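 Luciferase-expressing P. falciparum in infected erythrocytes (2% hematocrit, 0.1% parasitemia final) in RPMI 1640/0.5% Albumax were exposed to compound for 48 hours at 37 C, 5% CO2; growth read as luminescence.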
# SARS PLpro yeast: qHTS of Yeast-based Assay for SARS-CoV PLP; actives 0.19% (n = 330,000); AID 485353, 2010; S. cerevisiae expressing SARS-CoV PLpro, growth rescue; Potency, µM (series often up to 32.9 µM), most hits filed as activators; calls by dose curve; also: nearly all actives have a fitted effect of over 55% in size
# Hits are given with their value; 0 = inactive; ? = inconclusive; - = no result given; [ ] = remark or other dose. Unless noted, calls follow the shape of the dose curve; as a rule, active = well fitted curve in the direction sought with a large enough effect; inconclusive = small, poorly fitted or top-dose-only effect, or another doubt; inactive = no such curve, though single readings can be large; an effect the other way counts as inactive or inconclusive.
SMILES,HCMV antiviral,Sm TGR block,HCV inhibitor,Pf growth 96h,Pf growth 48h,SARS PLpro yeast
CCN1CCN(C(c2ccc(OC)cc2)c2c(O)cc(C)n(CCOC)c2=O)CC1 (stereo not given),0,10µM,-,-,-,-
COCCN(C(=O)CCSc1ccc(F)cc1)c1c(N)n(Cc2ccccc2)c(=O)[nH]c1=O,0,0,0,13µM,?,0
Cc1ccc2c(=O)cc(C(=O)Nc3ccc(S(=O)(=O)N(C)c4ccccc4)cc3)oc2c1C,0,0,-,-,-,-
Cc1ccc(S(=O)(=O)N2CCC[C@H]2C(=O)Nc2ccc(F)cc2C)cc1,0,-,0,-,-,0
CCc1ccc(NC(=O)C2CCCN(S(=O)(=O)c3ccc4c(c3)oc(=O)n4C)C2)cc1 (stereo not given),0,0,-,-,-,-
N#Cc1sc2nc3c(c(-c4ccco4)c2c1N)CCCC3,?,0,7.9µM,0,0,0
CCC(C)NC(=O)C1=CC(c2ccc3c(c2)OCO3)=NS(=O)(=O)N1C (stereo not given),0,0,-,-,-,-
CC(=O)Nc1ccc2nc(NC(=O)CCc3ccccc3)sc2c1,0,0,0,?,?,0
CCC(C(=O)NCc1ccncc1)c1ccccc1 (stereo not given),0,0,0,10µM,0,0
N#CC(c1ccc(Cl)nn1)c1ccccc1Cl (stereo not given),-63,0,0,0,-,0
Cc1ccc(-n2c(-c3ccc(Br)cc3)n[nH]c2=S)c(C)c1,0,-,-,-,-,-
Cc1cc(C2(c3ccc(O)c(C)c3)C(=O)Nc3ccccc32)ccc1O,-80,0,0,0,0,0
O=c1[nH]c(C2CCN(S(=O)(=O)c3ccc4c(c3)OCCO4)CC2)nc2c1nnn2Cc1ccccc1F,0,0,0,13µM,?,0
Cc1cc2oc(C(=O)Nc3nonc3C)c(C)c2cc1Cl,0,0,0,8.3µM,0,?
C=C(C)COc1ccc(-c2nc(N)ncc2-c2ccc(Cl)cc2)c(O)c1,0,0,?,?,13.1µM,0
Cc1ccc(-n2c(SCC(=O)N/N=C/c3c(C)nn(-c4ccccc4)c3C)nc3ccccc3c2=O)cc1,-62.8,0,?,?,0,-
CN(Cc1ccc(F)cc1)C(=O)CCc1nnc(-c2ccccc2)o1,0,0,0,8.28µM,0,0
COc1ccc2oc(=N)c(C(=O)Nc3cccc(C)c3C)cc2c1,0,0,0,?,0,0
CCOC(=O)C1(Cc2cccc(F)c2)CCN(C(=O)c2ccoc2C)CC1,0,?,0,0,10.4µM,0
COc1ccc(C(=O)NCC(c2ccco2)N2CCCCC2)cc1S(=O)(=O)Nc1ccc(C)cc1 (stereo not given),0,-,?,-,-,-
O=C(Nc1ccc(Oc2ccccc2)cc1)c1csc([C@H]2C[C@H](O)[C@@H](CO)O2)n1,-97,-,-,-,-,-
CCc1cccc(C)c1NC(=O)CN1C(=O)c2c(c3ccccc3n2C)C1c1ccc(OC)cc1 (stereo not given),0,0,-,-,-,-
Cc1ccc(-n2c(C)cc(/C=C3/C(=O)NC(=O)N(C)C3=O)c2C)cc1,0,0,0,0,0,0
CCOC(=O)N1CCN(c2ccc(C(=O)c3cccc(F)c3)cc2)CC1,-,0,?,0,-,0
CC(NCCCSc1ccccc1)C(O)c1ccc(O)cc1 (stereo not given),0,-,-,-,-,-
O=c1[nH]c(C2CCN(S(=O)(=O)Cc3ccccc3)CC2)nc2c1nnn2Cc1cccc(Cl)c1,0,0,0,0,?,0
O=C(COc1ccc(Cc2ccccc2)cc1)c1ccc(F)cc1,0,0,0,5.22µM,0,0
O=C(c1ccc2c(c1)N(Cc1ccccc1)CCS2)N1CCOCC1,0,0,0,0,0,0
O=C(CSc1nnc(-c2cccnc2)n1-c1ccccc1)Nc1ccccn1,0,0,0,10.4µM,0,0
